Holding throughout (assay): Euclidean distance of Cell Painting phenotypic profile (signed KS, 77 features) to DMSO centroid (dimensionless distance); 5 or 10 uM (library dependent); higher = stronger phenotypic change vs DMSO (phenoactivity)
What all share (conditions): 48 h

The test system of assay [1] is 786-O. The essentials: (§1)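 Stained cells were imaged confocally at 20X with 9 fields per well, after 48 h of exposure to library compounds at 10 or 5 uM (set by library; 0.1% DMSO final). The cells were five cancer lines and a healthy fibroblast line. From the images, Harmony extracted 77 features, each expressed as a signed Kolmogorov-Smirnov statistic relative to same-plate vehicle wells. Phenoactivity is measured as Euclidean distance to the median vehicle profile, using plate-position-corrected, correlation-weighted profiles averaged across replicates at the top dose.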

Assay [2] relates to A549. The essentials: as §1
For assay [3], the system named is DU145. In short, it runs like this:
as §1

Assay [4] deals with FB. In short, it runs like this:
as §1

Assay [5] concerns HEPG2. The essentials: as §1
Assay [6] deals with OVCAR4. The essentials: as §1

Where a name gives a salt, the structure may show the parent alone.

For `O=C(CCc1ccc(O)cc1)c1c(O)cc(O)cc1O` [Phloretin], the Euclidean distance was 0.62 in assay [1]; 0.656 in assay [2]; 1.06 in assay [3]; 1.13 in assay [4]; 1.23 in assay [5]; 0.792 in assay [6].

Consider `O=C(Nc1cc(C(F)(F)F)ccc1N1CCCCC1)c1ccncc1`, for which the Euclidean distance in assay [1] came to 0.961; in assay [2], 1.47; in assay [3], 0.983; in assay [4] it was 0.794; in assay [5], 0.96; in assay [6], 1.67.

Regarding `C/C1=C2N=C(/C=C3N=C(/C(C)=C4\[N-]C(C(CC(N)=O)C4(C)CCC(=O)NCC(C)OP(=O)([O-])OC4C(CO)OC(n5cnc6cc(C)c(C)cc65)C4O)C4(C)N=C1C(CCC(N)=O)C4(C)CC(N)=O)C(CCC(N)=O)C\3(C)C)C(CCC(N)=O)C/2(C)CC(N)=O.[CH3-].[Co+3]` (centres undefined) [Methylcobalamin], the Euclidean distance in assay [1] was 0.89; in assay [2], 0.91; in assay [3], 1.12; in assay [4], 0.99; in assay [5], 1.02; in assay [6], 0.959.

Turning to `O=C(c1cccc(Cl)c1F)N1CCN(Cc2cccc(Nc3nccs3)n2)CC1`, the Euclidean distance turned out to be 2.99 in assay [1]; 3.18 in assay [2]; 1.34 in assay [3]; 2.34 in assay [4]; 2.74 in assay [5]; 2.83 in assay [6].

As for `CC[C@H](C)[C@@H]1NC(=O)[C@H](Cc2ccc(O)cc2)NC(=O)[C@@H](N)CSSC[C@@H](C(=O)N2CCC[C@H]2C(=O)N[C@@H](CC(C)C)C(=O)NCC(N)=O)NC(=O)[C@H](CC(N)=O)NC(=O)[C@H](CCC(N)=O)NC1=O` [Oxytocin (Syntocinon)], the Euclidean distance is 1.83 in assay [1]; 1.77 in assay [2]; 0.912 in assay [3]; 1.41 in assay [4]; 0.745 in assay [5]; 0.928 in assay [6].

For `NCC(=O)Nc1ccc(-n2nc(C(F)(F)F)cc2-c2ccc3c(ccc4ccccc43)c2)cc1`, the Euclidean distance in assay [1] amounted to 1.57; in assay [2] it was 1.4; in assay [3], 0.783; in assay [4] it was 1.33; in assay [5], 1.34; in assay [6] it was 1.38.

With `Cn1cc(C2=C(c3cccc(N)c3)C(=O)NC2=O)c2ccccc21`, the Euclidean distance in assay [1] came out at 3.84; in assay [2] it was 2.48; in assay [3], 2.97; in assay [4], 1.8; in assay [5] it was 1.6; in assay [6], 3.79.

In the case of `COc1ccc2[nH]cc(CCNC(C)=O)c2c1` [Melatonin], the Euclidean distance in assay [1] was 0.969; in assay [2], 0.391; in assay [3], 0.808; in assay [4], 0.749; in assay [5] it was 0.681; in assay [6], 0.982.

Take `Cc1cc(N2CCOCC2)ccc1Nc1nc(NC2CCCCC2)c2[nH]cnc2n1`: the Euclidean distance was 1.79 in assay [1]; 2.73 in assay [2]; 1.25 in assay [3]; 1.29 in assay [4]; 1.78 in assay [5]; 1.73 in assay [6].

With `O=c1c(-n2ccnn2)c[nH]n1-c1cc(N2CCOCC2)ncn1` [Molidustat (BAY 85-3934)], the Euclidean distance was found to be 1.15 in assay [1]; 0.806 in assay [2]; 1.01 in assay [3]; 1.09 in assay [4]; 0.627 in assay [5]; 1.19 in assay [6].

On to `O=c1[nH]cc(F)c(=O)[nH]1` [Fluorouracil (5-Fluoracil. 5-FU)], for which the Euclidean distance in assay [1] came out at 1.5; in assay [2] it was 3.01; in assay [3] it was 1.12; in assay [4], 2.37; in assay [5], 2.13; in assay [6], 2.12.

With `CCc1c(O)cc(O)c(C(=O)c2ccc(OCCN3CCOCC3)c(OC)c2)c1CC(=O)N(CCOC)CCOC`, the Euclidean distance in assay [1] was determined as 2.14; in assay [2], 3.28; in assay [3], 2.34; in assay [4] it was 3.63; in assay [5] it was 2.39; in assay [6], 3.18.

Regarding `O=c1[nH]c2ccccc2n1CCN1CCN(c2cccc(C(F)(F)F)c2)CC1` [Flibanserin], the Euclidean distance in assay [1] was 1.14; in assay [2] it was 1.22; in assay [3], 0.833; in assay [4] it was 1.07; in assay [5], 0.806; in assay [6], 1.35.

On to `COc1ccc(C[C@@H]2c3cc(OC)c(OC)cc3CC[N@+]2(C)CCC(=O)OCCCCCOC(=O)CC[N@@+]2(C)CCc3cc(OC)c(OC)cc3[C@H]2Cc2ccc(OC)c(OC)c2)cc1OC` [Cisatracurium Besylate], for which the Euclidean distance in assay [1] amounted to 1.42; in assay [2] it was 0.822; in assay [3] it was 0.815; in assay [4] it was 1.11; in assay [5] it was 1.11; in assay [6], 1.35.

`CCc1nc(-c2cccc(C)c2)c(-c2ccnc(NC(=O)c3ccccc3)c2)s1`: the Euclidean distance in assay [1] is 1.58; in assay [2], 0.983; in assay [3] it was 1.46; in assay [4], 1.37; in assay [5], 1.19; in assay [6], 1.34.

Regarding `CCCCOc1ccc(C(=O)Nc2ccc(F)cc2F)cc1`, the Euclidean distance in assay [1] turned out to be 1.45; in assay [2] it was 1.45; in assay [3], 1.14; in assay [4] it was 1.28; in assay [5] it was 0.872; in assay [6] it was 1.5.

With `CC(=O)OCC[N+](C)(C)C` [Acetylcholine iodide], the Euclidean distance came to 0.893 in assay [1]; 0.442 in assay [2]; 0.869 in assay [3]; 0.877 in assay [4]; 0.594 in assay [5]; 1.19 in assay [6].

For the compound `COC(=O)Nc1nc2cc(C(=O)c3ccccc3)ccc2[nH]1` [Mebendazole], the Euclidean distance in assay [1] is 3.02; in assay [2], 3.03; in assay [3], 3.69; in assay [4], 2.58; in assay [5], 3; in assay [6], 2.7.

In the case of `CCCCC(=O)N(Cc1ccc(-c2ccccc2-c2nn[nH]n2)cc1)C(C(=O)O)C(C)C.CCOC(=O)C(C)CC(Cc1ccc(-c2ccccc2)cc1)NC(=O)CCC(=O)O` (centres undefined) [Sacubitril/valsartan (LCZ696)], the Euclidean distance in assay [1] came out at 0.856; in assay [2] it was 0.709; in assay [3], 1.24; in assay [4] it was 1.04; in assay [5] it was 0.622; in assay [6], 1.01.

For the compound `CCN(CC)CCOC(=O)c1ccc(N)cc1` [Procaine], the Euclidean distance in assay [1] was found to be 0.916; in assay [2] it was 0.935; in assay [3] it was 0.941; in assay [4], 1.08; in assay [5], 1.37; in assay [6] it was 0.75.

Regarding `C#C[C@]1(O)CC[C@H]2[C@@H]3CCC4=Cc5oncc5C[C@]4(C)[C@H]3CC[C@@]21C` [Danazol], the Euclidean distance in assay [1] turned out to be 1.02; in assay [2], 1.02; in assay [3], 1.43; in assay [4], 0.594; in assay [5] it was 1.3; in assay [6] it was 1.02.

For the compound `C=CCc1ccc(O)c(OC)c1` [Eugenol], the Euclidean distance was 0.982 in assay [1]; 1.21 in assay [2]; 0.897 in assay [3]; 0.958 in assay [4]; 0.497 in assay [5]; 1.51 in assay [6].

As to `NCC(=O)CCC(=O)O` [5-Aminolevulinic acid HCl], the Euclidean distance in assay [1] is 1.2; in assay [2], 0.994; in assay [3] it was 1.81; in assay [4] it was 1.12; in assay [5], 1.61; in assay [6], 2.

With `O=C(O)CCCN1CCC(O[C@@H](c2ccc(Cl)cc2)c2ccccn2)CC1` [Bepotastine], the Euclidean distance came out at 0.883 in assay [1]; 0.582 in assay [2]; 0.573 in assay [3]; 0.639 in assay [4]; 0.595 in assay [5]; 0.955 in assay [6].

These data come from the supplement of paper PMC10127200.
